Assay results taken from ChEMBL document CHEMBL3988442, “University of Dundee, Small-Polar-MMV Screening Library” (2021).
For some assays here: Measured potencies and affinities stand elsewhere.

How the values were obtained:
Set-up in all cases: scale not given: direction of the effect not stated beside the values
[1] = target: Protein translocase subunit SecA (Escherichia coli (strain K12)) (UniProt P10408); test: Assay to Identify E. coli SecA ATPase Inhibitors; assay type: functional; conditions: 30 µM
[2] = target: T1, Ubiquitin-activating enzyme e1, putative (Leishmania donovani (strain BPK282A1)) (UniProt E9BSI1); test: Leishmania donovani Ubiquitin Activating Enzyme (LdE1); assay type: functional; conditions: 30 µM
T1 sequence (whole entry): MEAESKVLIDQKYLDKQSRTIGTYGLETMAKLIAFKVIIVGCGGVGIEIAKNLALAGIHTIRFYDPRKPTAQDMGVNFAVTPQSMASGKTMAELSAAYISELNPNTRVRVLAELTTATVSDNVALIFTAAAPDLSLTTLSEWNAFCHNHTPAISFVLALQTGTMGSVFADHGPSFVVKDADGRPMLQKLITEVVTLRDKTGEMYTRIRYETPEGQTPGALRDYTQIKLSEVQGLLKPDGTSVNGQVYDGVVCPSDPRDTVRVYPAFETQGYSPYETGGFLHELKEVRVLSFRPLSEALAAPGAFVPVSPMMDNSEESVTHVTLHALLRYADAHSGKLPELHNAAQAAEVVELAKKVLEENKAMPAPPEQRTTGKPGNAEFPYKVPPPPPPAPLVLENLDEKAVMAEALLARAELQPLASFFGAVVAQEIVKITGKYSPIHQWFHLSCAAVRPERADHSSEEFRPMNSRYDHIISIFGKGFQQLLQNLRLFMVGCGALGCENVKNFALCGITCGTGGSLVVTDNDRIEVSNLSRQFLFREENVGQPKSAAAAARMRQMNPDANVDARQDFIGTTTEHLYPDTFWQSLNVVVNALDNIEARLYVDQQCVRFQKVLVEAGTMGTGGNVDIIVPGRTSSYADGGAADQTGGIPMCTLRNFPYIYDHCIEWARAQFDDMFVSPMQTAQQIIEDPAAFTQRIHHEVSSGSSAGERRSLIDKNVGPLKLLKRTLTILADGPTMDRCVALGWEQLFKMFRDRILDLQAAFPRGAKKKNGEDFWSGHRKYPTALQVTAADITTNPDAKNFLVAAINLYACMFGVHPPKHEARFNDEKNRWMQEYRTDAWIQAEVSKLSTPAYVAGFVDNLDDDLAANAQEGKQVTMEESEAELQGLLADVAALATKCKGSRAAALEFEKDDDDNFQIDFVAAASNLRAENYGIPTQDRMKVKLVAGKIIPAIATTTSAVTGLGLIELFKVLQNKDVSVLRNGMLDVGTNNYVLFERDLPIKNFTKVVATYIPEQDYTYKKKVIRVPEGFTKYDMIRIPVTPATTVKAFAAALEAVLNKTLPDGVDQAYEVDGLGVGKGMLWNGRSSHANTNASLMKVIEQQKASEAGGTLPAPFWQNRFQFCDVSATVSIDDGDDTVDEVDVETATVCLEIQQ

[3] = target: AMP-activated protein kinase, AMPK (Homo sapiens) (UniProt P54646+O43741+P54619+Q9UGJ0+Q9Y478+Q13131+Q9UGI9); test: AMP-dependent Kinase enzyme assay. An in vitro enzyme assay that detects ADP turnover that is directly proportional to AMPK activity. This uses naive AMPK that is activated during the assay with MK-8722; assay type: functional; conditions: 30 µM
[4] = target: Sialic acid-binding Ig-like lectin 9 (Homo sapiens) (UniProt Q9Y336); test: Hs-Siglec9 ALPHAscreen SOP 20170721; conditions: 10 µM
[5] = test system: Trypanosoma cruzi; test: Trypanosoma cruzi phosphomannomutase and mannose-1-phosphate guanylyltransferase assay; assay type: functional; conditions: 10 µM
[6] = target: T2, Arginase-2, mitochondrial (Homo sapiens) (UniProt P78540); test: in vitro enzyme assay to detect the production of urea directly proportional to the activity of Arginase II; assay type: functional; conditions: 33.3 µM; note: in the data most compounds retested in dose-response had high values
T2 sequence (whole entry): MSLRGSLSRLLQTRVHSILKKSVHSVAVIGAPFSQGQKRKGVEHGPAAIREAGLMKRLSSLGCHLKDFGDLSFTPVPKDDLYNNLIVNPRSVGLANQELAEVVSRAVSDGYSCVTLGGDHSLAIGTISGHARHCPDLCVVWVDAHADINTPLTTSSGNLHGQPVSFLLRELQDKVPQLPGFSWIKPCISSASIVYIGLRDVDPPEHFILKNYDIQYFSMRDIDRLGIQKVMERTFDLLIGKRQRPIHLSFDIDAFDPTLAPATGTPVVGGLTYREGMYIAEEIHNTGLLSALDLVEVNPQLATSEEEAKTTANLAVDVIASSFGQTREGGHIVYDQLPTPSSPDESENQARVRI

[7] = target: T3, Proteasome subunit beta (Trypanosoma cruzi) (UniProt O96673); test: Trypanosoma cruzi proteasome chymotrypsin-like activity (TcProtChymo) assay.; note: in the data most compounds retested in dose-response had high values; assay type: functional; conditions: 9.37 µM
T3 sequence (whole entry): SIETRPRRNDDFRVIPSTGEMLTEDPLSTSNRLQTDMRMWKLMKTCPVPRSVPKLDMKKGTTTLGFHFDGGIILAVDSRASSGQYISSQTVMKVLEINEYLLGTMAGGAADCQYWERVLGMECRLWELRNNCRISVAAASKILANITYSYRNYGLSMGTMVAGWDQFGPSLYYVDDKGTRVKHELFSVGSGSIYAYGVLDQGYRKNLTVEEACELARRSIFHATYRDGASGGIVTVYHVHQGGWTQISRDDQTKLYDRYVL

[8] = species on record: Homo sapiens; test: To identify inhibition of the IFN signalling (Jak-Stat) pathway via expression of an eGFP reporter gene under the control of an IFN-stimulated response element (ISRE) containing MxA promoter.; assay type: functional; conditions: 30 µM
[9] = target: T4, Tyrosyl-tRNA synthetase, putative (Trypanosoma cruzi (strain CL Brener)) (UniProt Q4DSP6); test: Trypanosoma cruzi tyrosyl tRNA synthetase (TcYRS) _High Tyrosine SOP; assay type: functional; conditions: 30 µM; note: in the data most compounds retested in dose-response had high values
T4 sequence (whole entry): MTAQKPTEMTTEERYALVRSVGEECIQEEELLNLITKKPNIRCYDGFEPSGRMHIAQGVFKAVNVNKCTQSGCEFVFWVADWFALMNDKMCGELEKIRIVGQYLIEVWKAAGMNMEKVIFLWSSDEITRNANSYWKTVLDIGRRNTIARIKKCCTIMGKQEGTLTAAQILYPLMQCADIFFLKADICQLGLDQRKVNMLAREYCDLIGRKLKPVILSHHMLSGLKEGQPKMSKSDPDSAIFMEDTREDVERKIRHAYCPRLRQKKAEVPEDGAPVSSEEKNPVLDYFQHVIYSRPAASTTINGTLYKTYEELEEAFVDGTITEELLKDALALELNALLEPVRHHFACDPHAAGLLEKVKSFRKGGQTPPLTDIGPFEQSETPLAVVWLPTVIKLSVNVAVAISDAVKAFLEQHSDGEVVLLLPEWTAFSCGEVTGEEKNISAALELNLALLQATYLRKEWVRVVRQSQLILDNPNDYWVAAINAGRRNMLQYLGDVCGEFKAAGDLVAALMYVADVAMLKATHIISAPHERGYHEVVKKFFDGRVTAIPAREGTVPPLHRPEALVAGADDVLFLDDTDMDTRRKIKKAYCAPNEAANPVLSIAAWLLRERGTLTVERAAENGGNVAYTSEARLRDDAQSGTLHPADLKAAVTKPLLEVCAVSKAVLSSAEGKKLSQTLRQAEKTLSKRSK

[10] = target: T4, Tyrosyl-tRNA synthetase, putative (Trypanosoma cruzi (strain CL Brener)); test: Trypanosoma cruzi tyrosyl tRNA synthetase (TcYRS) SOP; assay type: functional; conditions: 30 µM
[11] = target: Chromo domain-containing protein 1 (Saccharomyces cerevisiae (strain ATCC 204508 / S288c) (Baker's yeast)) (UniProt P32657); test: ScCHD-1 Enzyme Inhibition Assay; assay type: functional; conditions: 30 µM; note: in the data most compounds retested in dose-response had high values
Chromo domain-containing protein 1 (Saccharomyces cerevisiae (strain ATCC 204508 / S288c) (Baker's yeast)), sequence (P32657 whole entry, the tested form may be a part): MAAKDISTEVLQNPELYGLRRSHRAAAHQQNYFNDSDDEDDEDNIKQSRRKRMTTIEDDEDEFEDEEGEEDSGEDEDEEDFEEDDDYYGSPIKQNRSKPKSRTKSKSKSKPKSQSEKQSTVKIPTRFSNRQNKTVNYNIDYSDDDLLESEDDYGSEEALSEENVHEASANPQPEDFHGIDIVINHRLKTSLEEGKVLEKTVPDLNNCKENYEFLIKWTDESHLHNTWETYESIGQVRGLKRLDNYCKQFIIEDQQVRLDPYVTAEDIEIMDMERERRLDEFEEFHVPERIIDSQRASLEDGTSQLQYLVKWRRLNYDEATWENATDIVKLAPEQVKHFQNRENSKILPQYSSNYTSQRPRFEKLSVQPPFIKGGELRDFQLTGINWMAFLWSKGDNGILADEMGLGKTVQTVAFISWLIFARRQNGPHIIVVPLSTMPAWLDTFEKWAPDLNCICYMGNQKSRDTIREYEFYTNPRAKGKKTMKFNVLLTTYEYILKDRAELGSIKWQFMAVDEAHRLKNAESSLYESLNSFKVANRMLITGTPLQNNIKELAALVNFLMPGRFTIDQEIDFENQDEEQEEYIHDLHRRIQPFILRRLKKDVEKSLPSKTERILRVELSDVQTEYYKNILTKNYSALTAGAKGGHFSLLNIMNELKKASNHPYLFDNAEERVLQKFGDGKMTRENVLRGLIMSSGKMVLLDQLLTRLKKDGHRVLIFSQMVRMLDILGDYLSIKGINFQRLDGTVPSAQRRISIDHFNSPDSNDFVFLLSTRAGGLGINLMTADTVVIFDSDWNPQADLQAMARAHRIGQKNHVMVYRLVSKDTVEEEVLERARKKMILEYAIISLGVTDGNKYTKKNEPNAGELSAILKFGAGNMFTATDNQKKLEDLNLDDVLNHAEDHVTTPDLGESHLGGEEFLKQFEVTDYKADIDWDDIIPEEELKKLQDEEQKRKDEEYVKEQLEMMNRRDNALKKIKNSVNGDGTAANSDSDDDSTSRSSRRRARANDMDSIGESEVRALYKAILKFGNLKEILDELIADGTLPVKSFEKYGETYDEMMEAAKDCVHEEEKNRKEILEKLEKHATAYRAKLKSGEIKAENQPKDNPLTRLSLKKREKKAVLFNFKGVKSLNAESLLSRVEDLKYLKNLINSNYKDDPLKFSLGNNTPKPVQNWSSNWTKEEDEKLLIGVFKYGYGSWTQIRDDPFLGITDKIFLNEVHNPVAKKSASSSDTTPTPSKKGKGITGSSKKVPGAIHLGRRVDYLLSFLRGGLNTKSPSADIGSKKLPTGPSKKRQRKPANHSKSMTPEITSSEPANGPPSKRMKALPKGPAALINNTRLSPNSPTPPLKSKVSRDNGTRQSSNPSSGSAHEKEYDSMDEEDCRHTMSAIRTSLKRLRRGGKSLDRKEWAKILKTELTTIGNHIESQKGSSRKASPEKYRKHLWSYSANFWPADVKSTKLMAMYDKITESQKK

Sialic acid-binding Ig-like lectin 9 (Homo sapiens), sequence (Q9Y336 whole entry): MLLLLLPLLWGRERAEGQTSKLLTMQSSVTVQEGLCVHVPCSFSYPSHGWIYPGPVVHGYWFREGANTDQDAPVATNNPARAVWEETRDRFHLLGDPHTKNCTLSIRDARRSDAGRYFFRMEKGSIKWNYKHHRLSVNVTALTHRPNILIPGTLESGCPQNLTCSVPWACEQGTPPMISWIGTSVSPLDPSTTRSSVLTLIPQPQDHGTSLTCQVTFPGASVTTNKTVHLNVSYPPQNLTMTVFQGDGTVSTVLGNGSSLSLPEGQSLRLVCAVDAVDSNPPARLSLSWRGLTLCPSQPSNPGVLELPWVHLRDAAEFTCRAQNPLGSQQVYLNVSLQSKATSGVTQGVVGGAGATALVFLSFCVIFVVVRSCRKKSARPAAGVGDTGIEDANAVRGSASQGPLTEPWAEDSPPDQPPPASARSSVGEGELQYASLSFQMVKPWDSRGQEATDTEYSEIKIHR
Protein translocase subunit SecA (Escherichia coli (strain K12)), sequence (P10408 whole entry): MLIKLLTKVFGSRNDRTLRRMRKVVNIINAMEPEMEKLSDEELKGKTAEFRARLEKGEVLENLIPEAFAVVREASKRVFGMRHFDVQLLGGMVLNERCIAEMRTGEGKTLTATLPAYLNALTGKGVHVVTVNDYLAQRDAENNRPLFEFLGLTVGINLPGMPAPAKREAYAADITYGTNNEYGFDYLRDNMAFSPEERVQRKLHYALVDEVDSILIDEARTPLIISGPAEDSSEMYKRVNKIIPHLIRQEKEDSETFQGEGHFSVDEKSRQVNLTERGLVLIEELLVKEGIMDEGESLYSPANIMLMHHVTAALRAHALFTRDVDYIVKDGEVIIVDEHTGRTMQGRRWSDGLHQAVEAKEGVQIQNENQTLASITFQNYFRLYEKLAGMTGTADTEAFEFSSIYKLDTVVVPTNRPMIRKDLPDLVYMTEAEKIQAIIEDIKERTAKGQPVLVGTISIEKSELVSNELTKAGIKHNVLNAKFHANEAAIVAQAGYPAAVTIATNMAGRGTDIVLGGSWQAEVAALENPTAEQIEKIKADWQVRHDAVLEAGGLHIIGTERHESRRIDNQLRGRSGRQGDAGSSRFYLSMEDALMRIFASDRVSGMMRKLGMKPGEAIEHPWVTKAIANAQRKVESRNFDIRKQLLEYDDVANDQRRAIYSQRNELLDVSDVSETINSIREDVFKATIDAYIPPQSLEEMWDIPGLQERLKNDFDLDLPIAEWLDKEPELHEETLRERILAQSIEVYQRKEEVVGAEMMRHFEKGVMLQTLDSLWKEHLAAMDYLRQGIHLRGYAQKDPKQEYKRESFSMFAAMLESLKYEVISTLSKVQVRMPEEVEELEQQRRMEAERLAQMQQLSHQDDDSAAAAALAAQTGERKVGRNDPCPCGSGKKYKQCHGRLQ

SMILES	Percent Effect [1] [%]	Percent Effect [2] [%]	Percent Effect [3] [%]	Percent Effect [4] [%]	Percent Effect [5] [%]	Percent Effect [6] [%]	Percent Effect [7] [%]	Percent Effect [8] [%]	Percent Effect [9] [%]	Percent Effect [10] [%]	Percent Effect [11] [%]
O=C(CN1CCc2c(ncn2C2CC2)C1)NC1CC1	-2.66	-3.8	-0.272	5.53	-2.56	3.66	9.09	5.09	2.08	5.06	-4.23
Cc1nn(C)c(N(C)C)c1CNC1CCc2c(F)cccc21 (configuration not stated)	0.322	13.2	-5.14	-4.54	4.89	5.75	17	-1.05	6.37	17.1	-6.66
CNC(=O)CC1CCN(Cc2nc(-c3cccc(Cl)c3)oc2C)CC1	-1.83	8.11	-6.08	19.1	4.05	0	20.2	4.01	5.82	9.76	-2.39
CC(C)n1cc(CN2CCCN(C(=O)c3cc(Cl)c[nH]3)CC2)cn1	-2.91	10.8	-4.13	15.8	1.23	-4.41	0.36	15.2	2.46	13.6	-8.52
CC(C)Nc1ncnc2c1CCN(C(=O)c1ccncc1F)CC2	-4.14	8.11	0.552	-7.16	-6.35	-2.87	17.2	4.19	3.24	10.3	-3.13
CCc1nc(C2CCCN(C(=O)c3cccc4cn[nH]c34)C2)no1 (configuration not stated)	-7.64	5.41	1.19	7.35	-6.41	-2.77	6.64	19.4	2.97	1.22	3.58
CC(NC(=O)NCCNc1ncccn1)c1cccs1 (configuration not stated)	-2.16	31.2	32.1	6.3	7.12	-2.49	4.9	12.3	8.74	24.4	-9.75
CCCNC(=O)Cn1cc(-c2ccccc2)cn1	-4.24	8.86	12.1	-0.382	-5.64	-0.645	4.97	8.94	2.08	7.59	-18.4
Cc1noc(Cl)c1CC(=O)N1CCCC(n2cccn2)C1 (configuration not stated)	-7.2	15.8	-1.76	0.841	-0.0934	-3.96	0.592	-4.99	10.3	16.1	1.45
CN(C)C(=O)CO[C@@H]1CC[C@H]2[C@H]1OCCN2C(=O)C1CCOCC1	-1.1	2.7	-6.25	-1.21	-3.52	2.08	13.8	21	9.9	8.54	2.17
Fc1ccc2[nH]c(C3CCCN3CCc3ccccn3)nc2c1 (configuration not stated)	-0.354	8.22	-4.31	9.65	1.98	-1.2	18.6	-28.3	13.5	23.5	2.89
Cc1ccc(CNC(=O)NCc2csc(C)n2)cn1	-2.07	17.7	-8.56	-3.48	-3.31	8.37	-1.56	0.522	5.42	16.5	-6.06
Cn1cnc(S(=O)(=O)NCCCN2CCCCCC2)c1Cl	-4.4	8.11	-5.51	10.5	-3.49	1.6	6.49	4.76	5.42	6.17	-6.58
COc1cc(C)nc(N2CCN(C(=O)CCc3nccs3)CC2)n1	-6.4	0	2.65	3.42	-5.6	-3.33	14.5	30.1	-2.65	2.44	-4.19
COc1ccc([C@@H]2CN(C(=O)CCC(F)(F)F)C[C@H]2NC(C)=O)cc1	-3.18	2.67	0.154	-0.127	-2.63	2.6	16.7	1.55	6.01	8.64	-6.25
CC(C)CN1CCCn2nc(CNC(=O)CCCc3cn[nH]c3)cc2C1	-4.55	2.67	1.75	9.18	6.91	-0.521	10.8	0.658	6.01	11.1	-7.73
O=C1CC(c2ccncc2)c2c(c(C(=O)O)cn2-c2ccc(F)cc2)N1 (configuration not stated)	-3.81	12	-34.9	-1.44	-3.14	-3.35	13.7	4.82	8.47	15.4	-5.97
O=C1CC2(CCN(CC3CCOC3)CC2)CN1Cc1cc(F)cc(F)c1 (configuration not stated)	-5.41	12.5	-5.76	26.3	4.37	16.3	9.65	-12.9	2.1	10.3	-4.1
Cc1cc2c(=O)n3c(nc2s1)CCN(C(=O)c1ccncc1)CC3	0.412	1.35	20.6	7.55	-4.74	3.02	9.98	0.756	2.15	6.49	-4.17
O=c1cc(CN2CCCC(CCc3c(F)cccc3F)C2)[nH]c(=O)[nH]1 (configuration not stated)	1.76	10.8	-7.22	1.61	4.25	14.3	16.7	25	10.1	19.5	-4.32
C[C@@H]1C[C@@H]2CCN(C(=O)c3cnccn3)C[C@H]2O1	-2.4	-2.7	5.23	-2.15	-1.95	0.417	-0.592	3.34	1.98	-3.66	-0.0529
O=C(CCC1CCCC1)NCCn1nc(C2CCNC2)c2nccnc21 (configuration not stated)	-2.79	12.2	-13.6	-8.06	-6.52	-5.34	17.6	23.6	-3.23	-3.9	-19.5
